From PubChem
DT40 TDP1 CPT: qHTS for Inhibitors of human tyrosyl-DNA phosphodiesterase 1 (TDP1): qHTS in cells in presence of CPT. chicken DT40 Tdp1-/-;hTDP1 cells + 20 nM CPT, ATP luminescence, 48 h. Potency, µM (titrated, usually from 46.2 µM), for inactives: at the top dose activity change, negative = growth inhibition, most hits filed as inhibitors. actives 12% (n = 420,000); note: potency is the fitted concentration of half-maximal effect; nearly all actives have a fitted effect of over 55% in size
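Chicken DT40 Tdp1-/- cells stably complemented with human TDP1 were seeded at 400 cells/well in medium containing 20 nM camptothecin, exposed to pin-transferred compounds, and grown at 37 °C for at least 48 hr. Viability was read as ATP luminescence.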
HT1080-NT tox: qHTS for induction of synthetic lethality in tumor cells producing 2HG: qHTS for the HT-1080-NT fibrosarcoma cell line | HT-1080-NT fibrosarcoma viability, CellTiter-Glo ATP luminescence, 48 h | Potency, µM (series often up to 46.1 µM), for inactives: top-dose activity, negative = less viability, usual class: cytotoxic | actives 1.6% (n = 360,000) | AID 686970, 2013;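 note: NT is the 2HG producing partner of a matched IDH1 knockdown line; potency is the fitted concentration of half-maximal effect; 0% = DMSO-treated cells and -100% = media-only wells without cells; nearly all actives have a fitted effect of over 55% in size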
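Luminescent CellTiter-Glo readout after 48 hours of compound exposure at 37 degrees C defined viability of HT-1080-NT cells. Activity was normalized to DMSO wells and cell-free media wells; concentration-response curves were fitted and assigned curve classes.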
IL-1B inflam inh: qHTS for Inhibitors of Inflammasome Signaling: IL-1-beta AlphaLISA Primary Screen. actives 4.7% (n = 360,000). THP-1 LPS/ATP IL-1B secretion, AlphaLISA, 16 h; hits give low values. AID 743279, 2014. activity change, % at 57.5 µM; in the data active = activity change below about -50%; inconclusive = mostly about -30% to -49%
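THP-1 cells pretreated 1 hr with compounds (up to 57.5 uM final), then stimulated with LPS (250 ng/mL final) plus ATP (1.25 mM final); secreted IL-1B measured by AlphaLISA after 16 hr, decreased signal indicating inhibition.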
HT1080 IDH1KD tx: qHTS for induction of synthetic lethality in tumor cells producing 2HG: qHTS for the HT-1080-IDH1KD cell line; actives 2% (n = 360,000); Potency, µM (highest dose often 46.1 µM), inactives show at the highest dose activity, negative = toxicity, most hits filed as cytotoxic; HT-1080 IDH1 knockdown viability, ATP luminescence, 48 h;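 note: potency is the fitted concentration of half-maximal effect; 0% = DMSO wells and -100% = cell-free medium wells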
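HT-1080-IDH1KD cells (IDH1 knocked down), 750/well in RPMI with 5% FBS, treated with compound 48 h at 37 degrees C. Viability by CellTiter-Glo luminescence, normalised to DMSO and no-cell wells; concentration-response curves classed.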
DT40 TDP1 no CPT: qHTS for Inhibitors of human tyrosyl-DNA phosphodiesterase 1 (TDP1): qHTS in cells in absence of CPT; Potency, µM (titrated, usually from 46.2 µM), without a hit: at the top dose activity change, negative = growth inhibition, actives largely listed as inhibitors; DT40 Tdp1-/- hTDP1 cells, no CPT, ATP luminescence, 48 h; actives 15% (n = 420,000); note: potency is the fitted concentration of half-maximal effect; nearly all actives have a fitted effect of over 55% in size
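Chicken DT40 Tdp1-/- cells stably complemented with human TDP1 were seeded at 400 cells/well with DMSO in place of 20 nM camptothecin. After compound pinning, cells grew at least 48 hr at 37 °C; viability read by CellTiter-Glo luminescence.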
12-LOX inh: Primary qHTS assay for inhibitors of human arachidonate 12S-lipoxygenase (ALOX12): Round 2 | purified 12hLO, xylenol orange hydroperoxide absorbance | actives 1.1% (n = 580,000) | Potency, µM (series often up to 108 µM), inactives show top-dose activity change, negative = inhibition, most hits filed as inhibitors; note: potency is the fitted concentration of half-maximal effect
Target sequence (P18054 whole entry, looked up): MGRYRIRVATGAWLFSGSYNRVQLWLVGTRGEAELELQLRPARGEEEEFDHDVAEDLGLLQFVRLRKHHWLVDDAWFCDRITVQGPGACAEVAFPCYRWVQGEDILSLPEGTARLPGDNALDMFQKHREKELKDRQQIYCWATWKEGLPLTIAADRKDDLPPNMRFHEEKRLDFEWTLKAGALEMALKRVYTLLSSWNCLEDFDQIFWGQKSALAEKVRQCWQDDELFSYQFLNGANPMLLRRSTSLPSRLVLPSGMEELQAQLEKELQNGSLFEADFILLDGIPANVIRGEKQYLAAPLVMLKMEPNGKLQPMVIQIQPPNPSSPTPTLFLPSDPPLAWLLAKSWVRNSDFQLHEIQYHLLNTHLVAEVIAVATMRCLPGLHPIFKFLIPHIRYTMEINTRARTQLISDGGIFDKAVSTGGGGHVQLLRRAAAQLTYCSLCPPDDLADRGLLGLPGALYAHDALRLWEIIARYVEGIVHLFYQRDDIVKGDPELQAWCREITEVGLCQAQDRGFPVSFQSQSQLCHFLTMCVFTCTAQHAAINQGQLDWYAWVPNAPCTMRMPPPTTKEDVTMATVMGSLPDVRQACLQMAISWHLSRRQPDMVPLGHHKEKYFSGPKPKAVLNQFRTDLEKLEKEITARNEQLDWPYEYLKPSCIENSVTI
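Hydroperoxide product was detected by ferrous iron/xylenol orange as the 573 to 405 nm absorbance ratio. Arachidonic acid at 40 uM (final) was turned over for 30 min at room temperature by 150 nM human 12hLO, pH 7.0 Hepes buffer, after 15 min compound preincubation.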
The depositor's hits bear a star; i = inactive; ? = inconclusive; . = not tested or not shown; [ ] = remark or other dose. This excerpt belongs to a sample that is enriched for hits. Unless noted, calls come from the whole dose curve; as a rule, active = well fitted curve in the direction sought with a large enough effect; inconclusive = small, poorly fitted or top-dose-only effect, or another doubt; inactive = no such curve, though single readings can be large; an effect the other way counts as inactive or inconclusive. Unless noted, % is set by controls: 0 for no effect and ±100 for the full control effect.

SMILES	DT40 TDP1 CPT	HT1080-NT tox	IL-1B inflam inh	HT1080 IDH1KD tx	DT40 TDP1 no CPT	12-LOX inh
O=C(NC(=S)NCc1ccccc1)c1ccccc1[N+](=O)[O-]	4%	-13%	18	-15%	?	-7%
O=C(CN(Cc1cccs1)S(=O)(=O)c1ccc(S(=O)(=O)NC2CCCCC2)cc1)Nc1ccccc1	21µM*	-9%	-16	-26%	18µM*	6%
O=C(NCc1cccs1)c1ccc(CSc2nc3ccncc3n2Cc2ccccc2)cc1	?	.	.	.	18µM*	0%
CNC(=O)/C=C/c1ccccc1F	.	.	.	.	.	4%
Cc1nc2c(c(C)nn2-c2ccccc2)c(C)c1CCC(=O)Nc1ccccc1	-11%	.	.	.	-22%	-2%
COc1cc(CNCc2ccccn2)ccc1OCC(=O)NC1CCCCC1	-21%	8%	14	-9%	-24%	5%
O=C(CN(c1ccc(Br)cc1)S(=O)(=O)c1ccc(Cl)c([N+](=O)[O-])c1)NCC1CCCO1 (stereo not given)	16µM*	?	-98*	?	?	33%
CCN(CC)C(=O)Cn1cc(SCC(=O)NC)c2ccccc21	5%	19%	-5	?	1%	-17%
O=c1/c(=C/c2ccco2)sc2n1CN(c1cccc(Br)c1)CN=2	-16%	0%	-50*	1%	-13%	37%
CCOC(=O)C(NC(=O)c1cc(OC)cc(OC)c1)C(=O)OCC	.	.	.	.	.	-24%
Cc1ccc(C)c(N2CCN(C(=O)c3cnn(C(C)(C)C)c3C3CCN(C(=O)OC(C)(C)C)CC3)CC2)c1	18µM*	.	.	.	?	-10%
O=C(NCCCN1CCCCC1)c1ccc2c(c1)N(S(=O)(=O)c1ccccc1)CC2	.	.	.	.	.	23%
COc1ccccc1Cn1c(=S)[nH]c2cc(C(=O)NCC3CCCO3)ccc2c1=O (stereo not given)	?	0%	-1	-18%	?	6%
CC(C)NCCCOc1ccc(C(C)(C)c2ccccc2)cc1	-29%	-3%	-12	-7%	-26%	?
Cn1c(=O)[nH]c(=O)c2c1nc(Br)n2CCC(=O)c1ccccc1	?	5%	13	12%	16µM*	-9%
O=C(Cn1nc2c(cc1=O)CCCCC2)Nc1ccccc1	.	.	.	.	.	35%
CN(C)c1ccc(CC(=O)N2CCCCC2c2cc(C(=O)Nc3ccccc3Cl)no2)cc1 (stereo not given)	-110%	33µM*	-11	?	?	?
O=C(CNC(=O)c1ccccc1Cl)NCC(c1cccs1)N1CCOCC1 (stereo not given)	-6%	6%	10	1%	-2%	-3%
COc1ccc(NC(=O)C(c2ccc(C(F)(F)F)cc2)n2c(=O)c(-c3cc4ccccc4[nH]3)nc3ccccc32)cc1 (stereo not given)	18µM*	?	141	?	?	-16%
COC(=O)/C(C#N)=C\c1c(OC)[nH]c2ccccc12	?	-6%	6	-22%	9.2µM*	?
COc1ccc(CCNC(=O)CC(c2ccccc2)c2cc(C)ccc2O)cc1OC (stereo not given)	26µM*	-22%	0	-13%	13µM*	.
N#Cc1ccsc1NC(=O)CSc1ccc2c(c1)OCCCO2	.	.	.	.	.	-5%
COc1cccc(N(C(=O)c2ccco2)C(C(=O)NC2CCCC2)c2ccc(N(C)C)cc2)c1 (stereo not given)	?	0%	-4	1%	16µM*	22%
CCCN(CC1CC1)C(=S)NC(=O)c1cc(Br)ccc1Cl	?	-9%	31	-20%	16µM*	?
CC(C)Oc1ccc(C(=O)NC2CCN(Cc3ccccc3)CC2)cc1	-33%	0%	-84*	-12%	?	39%
SMILES	DT40 TDP1 CPT	HT1080-NT tox	IL-1B inflam inh	HT1080 IDH1KD tx	DT40 TDP1 no CPT	12-LOX inh
CCC(=O)Nc1ccc(C2(C(=O)N3CCN(c4ccccn4)CC3)CCCCC2)cc1	.	.	.	.	.	55%
Cc1nn(C)c(C)c1S(=O)(=O)N[C@@H]1COCC[C@H]1OCc1ccccn1	.	.	.	.	.	72%
COc1ccc(NC(=O)c2cn(CC(C)C)c(=O)c3cc(OC)c(OC)cc23)cc1Cl	21µM*	.	.	.	21µM*	-16%
O=C(COC(=O)c1ccc(S(=O)(=O)N2CCCC2)cc1)Nc1ccc(N2CCOCC2)cc1	18µM*	16%	31	-7%	?	?
Cc1cc2ccccc2c[n+]1C1CCCCC1	1.4µM*	.	.	.	0.71µM*	.
CCN(Cc1ccccc1)C(c1cc2cc(C)cc(C)c2[nH]c1=O)c1nnnn1CCOC (stereo not given)	?	-8%	-52*	-12%	?	0%
CCOC(=O)c1sc2cccc(F)c2c1COC(=O)c1ccoc1	.	.	.	.	.	-14%
O=C(c1ccc(C(F)(F)F)cc1)N1CCC2(CC1)COc1ccccc1S(=O)(=O)N2	.	.	.	.	.	4%[6.33 µM]
Cc1ccc(C)c(N2CCN(C(=O)CCn3c(=O)[nH]c4ccccc4c3=O)CC2)c1	16µM*	.	.	.	12µM*	?
O=C(NN=Cc1c(O)ccc2ccccc12)C1CC1	5.8µM*	?	121	12µM*	5.2µM*	-22%
COCCNc1nc(NCCN2CCNC2=O)c2sc(-c3ccccc3)cc2n1	26µM*	?	.	12%	21µM*	?
